Results from PMC4552634, “A New Set of Chemical Starting Points with Plasmodium falciparum Transmission-Blocking Potential for Antimalarial Drug Discovery” (PLoS ONE, 2015).
Hit rate of the full screen: of about 13,000 compounds, about 3,200 (25%) showed an effect of 50% or more. The list shows a part of the results.

Tested on: P. falciparum stage V gametocytes
Parameters: BacTiter-Glo ATP luminescence viability of purified stage V gametocytes in 384-well plates, per cent inhibition versus DMSO
Conditions: 48 h, 5 µM; inhibitor

Structure (SMILES)	% Inhibition
O=C(/C=C/c1ccc2ccccc2c1)NCC1(c2ccc(-c3ccccc3)cc2)CCOCC1 [TCMDC-134257]	16.18%
Cc1cccc2nc(-c3ccc(-c4ccc(CN5CCN(CC6CCCN(C)C6)CC5)cc4)s3)[nH]c12.O=C(O)C(F)(F)F (stereo not drawn) [TCMDC-133899]	90.54%
O=C(/C=C/c1ccc(-c2ccccc2)cc1)NCCCCCN1CCC(c2c[nH]c3ccccc23)CC1 [TCMDC-139210]	111.8%
COC(=O)c1cccc(CNCc2cccc(-c3ccc(-c4nc5cccc(C)c5[nH]4)cc3)c2)c1.O=C(O)C(F)(F)F [TCMDC-132952]	25.59%
CN(C)c1cc(C(=O)N[C@@H](Cc2ccccc2)[C@H](O)CNC2CCCCC2)cc2[nH]ccc12 [TCMDC-136317]	-94.17%
CCN1CCN(c2cc(C)c3cc(NC(=O)c4cccc(Cl)c4)ccc3n2)CC1 [TCMDC-125580]	30.18%
CC(=O)OCCN1C(=O)c2ccc3c4c(ccc(c24)C1=O)C(=O)N(CCOC(C)=O)C3=O [TCMDC-123488]	10.44%
COc1cc(/C=C/C(=O)NC2CCC(N3CCC(c4ccccc4C)CC3)CC2)cc(OC)c1 (stereo not drawn) [TCMDC-133516]	-90.94%
N#Cc1nc2ccc(OCCN(Cc3ccccc3C(F)(F)F)c3ccc(C#N)c(C(F)(F)F)c3)cc2s1 [TCMDC-132798]	33.49%
COC(=O)C1(NC(=O)c2ccc(-n3nc(C)c(-c4ccccc4)c3N)cc2)CCCC1 [TCMDC-134041]	30.38%
COc1ccc(CNC2CCN(C)CC2)cc1-c1ccc(S(=O)(=O)NC2CCC2)c(C)c1 [TCMDC-132270]	86.28%
CN1CCN(CC(=O)Nc2ccc(-c3ccc(-c4nc5cc(C(F)(F)F)ccc5[nH]4)s3)cc2)CC1 [TCMDC-136976]	14.59%
Cc1cc(C(=O)N(Cc2ccc(-c3ccc(CNCCc4ccc(S(C)(=O)=O)cc4)cn3)cc2)C(C)CN(C)C)ccc1[N+](=O)[O-] (stereo not drawn) [TCMDC-141521]	51.26%
CCCc1cnc2nc(N)nc(N)c2c1C [TCMDC-138066]	12.33%
N#Cc1ccc(CN2CCCN(Cc3cccc(NC(=O)c4cc5ccccc5s4)c3)CC2)cc1 [TCMDC-141866]	-28.76%
O=C(Nc1cccc(Cl)c1)N(CCCn1ccnc1)Cc1csc(-c2ccc(CNCc3ccccc3)cc2)n1 [TCMDC-141796]	19.94%
O=C(/C=C/c1ccc(I)cc1)NCCCCCN1CCC(c2c[nH]c3ccccc23)CC1 [TCMDC-139198]	49.23%
CC(=O)Nc1nc(C(=O)Nc2ccc(-c3ccc(-c4nc5c(C)cccc5[nH]4)cc3)cc2)cs1 [TCMDC-137125]	-51.44%
O=C(Nc1cccc(CN2CCCN(Cc3ccc(O)cc3)CC2)c1)c1cccc(Cl)c1 [TCMDC-141817]	-7.519%
COc1cc(NC2=NS(=O)(=O)c3cc(Cl)ccc3N2C)cc(OC)c1OC [TCMDC-134208]	87.41%
COc1cccc2cc(C(=O)N[C@@H](CC(C)C)C(=O)N[C@H](C=NN3CCOC3=O)CC(C)C)oc12 [TCMDC-136064]	12.6%
c1ccc(C(c2ccccc2)N2CCC(NCc3ccc(OCCCN4CCCCC4)cc3)CC2)cc1 [TCMDC-141783]	82.14%

Structure (SMILES)	% Inhibition
NC1CCN(Cc2ccc(-c3ccc(-c4nc5cc(F)ccc5[nH]4)cc3)cc2)C1 (stereo not drawn) [TCMDC-133872]	102.5%
O=C(Nc1cccc(F)c1)NC1CCN(CCCCCNC(=O)C2CC2c2ccc(Cl)c(Cl)c2)CC1 (stereo not drawn) [TCMDC-136248]	79.62%
O=S(=O)(Nc1cccc(F)c1CNCc1ccccn1)c1ccc(Cl)c(Cl)c1 [TCMDC-132598]	71.21%
COc1cc2c(cc1C=CC(=O)N1CCN(Cc3nc4sc(C)c(C)c4c(=O)[nH]3)CC1)OC(C)C2 (stereo not drawn) [TCMDC-132412]	-4.453%
COc1ccc(-c2cnc3ccc(NC4CCC(O)CC4)nn23)cn1 (stereo not drawn) [TCMDC-136694]	36.86%
O=c1cc(NCCCNCc2cccc(I)c2)[nH]c2ccccc12 [TCMDC-139414]	-42.93%
Nc1ncc(-c2cc3ccccc3o2)c(N)n1 [TCMDC-137177]	18.48%
CC(C)(C)c1ccc(Cc2cccc3nc(N)nc(N)c23)cc1 [TCMDC-137821]	-51.22%
COc1ccc(CCNCc2cc3c(C(C)(C)C)nn(-c4ccc(Cl)cc4)c3[nH]c2=O)cc1OC [TCMDC-125351]	40.9%
Cc1ccc2nc(C)n(C3CCN(C(=O)C4(c5ccccc5)CC4)CC3)c2c1 [TCMDC-124796]	44.07%
Cc1nnsc1C(=O)Nc1ccc(-c2ccc(-c3nc4ccccc4[nH]3)s2)cc1 [TCMDC-137077]	0.7938%
CC(C)(C)c1cc2cc(Nc3ccnc4cc(-c5nccs5)ccc34)ccc2[nH]1 [TCMDC-138349]	14.13%
CCCCCCc1cc2cc(-c3csc(C=Cc4ccccc4)n3)c(=O)oc2cc1O [TCMDC-125662]	-11.21%
Cc1ccc(Nc2nc3cc(Nc4ccnc(Nc5ccc(CS(C)(=O)=O)cc5)n4)ccc3o2)cc1 [TCMDC-141799]	11.69%
O=C(Cn1c(=O)cnc2ccccc21)Nc1cccc(C(=O)Nc2cccc(C(F)(F)F)c2)c1 [TCMDC-125468]	18.7%
CCn1c(-c2nonc2N)nc2c(-c3ccccc3)ncc(OCCCCNCCc3ncc[nH]3)c21 [TCMDC-136000]	104.7%
CC1(C)N=C(N)N=C(N)N1c1ccccc1 [TCMDC-123984]	-31.19%
O=C(NCc1ccc(F)cc1)Nc1ccc(-c2cccc(-c3nc4ccc(C(F)(F)F)cc4[nH]3)c2)cc1 [TCMDC-133298]	-50.83%
CC(C)CCNc1nc(NCCc2ccccc2)c2cc(O)ccc2n1 [TCMDC-138405]	95.11%
c1cncc(-c2cc(N3CCCCC3)nc(-c3ccncc3)n2)c1 [TCMDC-125594]	3.34%
Cc1ccc2c(O)c([N+](=O)[O-])c(=O)[nH]c2c1 [TCMDC-131383]	0.04547%
CC(C)c1ccc(S(=O)(=O)N(c2ccc3c(c2)OCO3)C2CCN(Cc3ccccc3)C2)cc1 (stereo not drawn) [TCMDC-134099]	-69.31%

Structure (SMILES)	% Inhibition
Nc1nc(-c2ccc3c(Nc4ccc(F)c(Cl)c4)ccnc3c2)cs1 [TCMDC-138353]	24.85%
Oc1ccc(CCCNc2nc(NCc3cccc4ccccc34)nc(NC3CCNCC3)n2)cc1 [TCMDC-133392]	57.4%
CN(C)Cc1c(O)ccc2[nH]c(-c3ccc(F)cc3F)nc12 [TCMDC-136534]	71.11%
CN1CCN(c2cccc(Nc3nccc(NCC(O)c4ccccc4)n3)c2)CC1 (stereo not drawn) [TCMDC-136468]	11.64%
Cc1[nH]c(C)c(-c2ccc(OCCSc3ccncc3)cc2)c(=O)c1Br [TCMDC-135220]	64.24%
COc1cc(C(=O)N2CCOC(CCN3CCC[C@H]3C(=O)Nc3ccccc3)(c3ccc(Cl)c(Cl)c3)C2)cc(OC)c1OC (stereo partly drawn) [TCMDC-135571]	90.6%
COc1ccc(-c2nc(NC(=O)CS(=O)(=O)c3ccc(C)cc3)sc2C)cc1 [TCMDC-124318]	31.51%
Cc1noc(C)c1-c1cccc(CNCc2ccc(-c3ccc(-c4nc5cccc(C)c5[nH]4)cc3)cc2)c1.O=C(O)C(F)(F)F [TCMDC-133061]	-10.97%
Cc1cc(-c2ccc3c(c2)CCN(CCC2CCC(NC(=O)/C=C/c4ccccc4F)CC2)CC3)on1 (stereo not drawn) [TCMDC-139974]	-78.86%
COc1ccc2nc(N3CCN(C(=O)OC(C)(C)C)CC3)nc(NCCCc3ccccc3)c2c1 [TCMDC-138361]	104.5%
O=C1c2ccccc2C(=O)N1CCOc1c(Br)cc(Br)cc1CNCCCNc1cc(=O)c2ccccc2[nH]1 [TCMDC-140115]	-3.219%
O=C(c1cccc(-c2cccc(-c3nc4cc(C(F)(F)F)ccc4[nH]3)c2)c1)N1CCCCC1CN1CCC(O)C1 (stereo not drawn) [TCMDC-132346]	-18.68%
Cc1cccc(C(=O)Nc2ccnc(N(C)C3CCN(Cc4cccc(O)c4)CC3)c2)c1 [TCMDC-134964]	-19.45%
O=C(Nc1cccc(C(F)(F)F)c1)Nc1cc(F)c(F)cc1Cl [TCMDC-123779]	32.47%
Cc1ccccc1NC(=O)NC1CCN(CCCCCNC(=O)/C=C/c2ccc(Cl)c(Cl)c2)CC1 [TCMDC-135701]	-65.25%
O=C(c1ccc(-c2ccc(-c3nc4ccccc4[nH]3)s2)cc1)N1CCCCC1CN1CCC(O)C1 (stereo not drawn) [TCMDC-132341]	-18.79%
COc1cccc(C(=O)NCc2cccs2)c1OCc1ccccc1 [TCMDC-141234]	8.01%
O=C(NCCN1CCCC1)c1ccc(-c2ccc(-c3nc4ccccc4[nH]3)s2)cc1 [TCMDC-132314]	24.13%
COc1cc(C(=O)NC2CC(C)(C)N(C)C(C)(C)C2)ccc1-c1nc2cc(Cl)c(Cl)cc2[nH]1 [TCMDC-139618]	89.66%
CC(C)(NCc1ncc[nH]1)c1nc(-c2ccc(Cl)c(O)c2)c(-c2ccncc2)[nH]1 [TCMDC-140686]	-7.541%
COc1cc(OC)cc(C(=O)Nc2ccc(Nc3nc(C)cc(N(C)C)n3)cc2)c1 [TCMDC-124726]	23.32%
CCCCCN1CCCC1CNS(=O)(=O)c1cccc(C(=O)Nc2cccc(C#N)c2)c1 (stereo not drawn) [TCMDC-133690]	-52.73%
